From publication PMC5540273 (PLoS ONE, 2017)

Tests used:
Conditions in all cases: concentration: 1 μM,replicates: in singlicate; n = 1
SNARK = tested on: T1, SNARK
T1 construct: gene NUAK2

SNRK = tested on: SNRK
SRC = tested on: SRC
SRMS = tested on: SRMS
SRPK1 = tested on: SRPK1
SRPK2 = tested on: SRPK2
SRPK3 = tested on: SRPK3
STK16 = tested on: STK16
STK33 = tested on: STK33
STK35 = tested on: STK35
STK36 = tested on: STK36
STK39 = tested on: STK39
SYK = tested on: SYK
SgK110 = tested on: SgK110
TAK1 = tested on: T2, TAK1
T2 construct: gene MAP3K7

TAOK1 = tested on: TAOK1
TAOK2 = tested on: TAOK2
TAOK3 = tested on: TAOK3
TBK1 = tested on: TBK1
TEC = tested on: TEC
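Further: KINOMEscan kinase panel screen.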

Structure (SMILES)	%Inh (SNARK)	%Inh (SNRK)	%Inh (SRC)	%Inh (SRMS)	%Inh (SRPK1)	%Inh (SRPK2)	%Inh (SRPK3)	%Inh (STK16)	%Inh (STK33)	%Inh (STK35)	%Inh (STK36)	%Inh (STK39)	%Inh (SYK)	%Inh (SgK110)	%Inh (TAK1)	%Inh (TAOK1)	%Inh (TAOK2)	%Inh (TAOK3)	%Inh (TBK1)	%Inh (TEC)
CNC(=O)c1ccccc1Nc1nc(Nc2cccc(CS(C)(=O)=O)c2)ncc1C.O=CO [GSK1520489]	99%	0%	100%	95.1%	95.4%	24%	75%	99.3%	93.2%	34%	65%	15%	70%	100%	96%	72%	15%	52%	44%	99.9%
Cc1cccc(-c2nc(Nc3ccncc3)c3sccc3n2)n1 [GW869641]	29%	25%	12%	21%	7%	0%	24%	16%	27%	1%	24%	0%	20%	15%	44%	45%	7%	38%	31%	0%
N#Cc1cccc(C(=O)NC2CCN(c3ccnc(Nc4ccc(F)cc4)n3)C2)c1 (centres unmarked) [GSK1379708]	0%	0%	5%	0%	40%	0%	0%	12%	0%	0%	0%	0%	27%	5%	0%	0%	0%	0%	0%	0%
COC(=O)Nc1nc2cc(Oc3ccc(NC(=O)Nc4cc(C(F)(F)F)ccc4Cl)cc3)ccc2[nH]1.Cl [GW697465]	0%	0%	1%	0%	41%	32%	3%	0%	57%	0%	0%	13%	24%	0%	62%	0%	0%	0%	0%	15%
COc1cc(Nc2nccc(N3CCC(NC(=O)c4cccc(C#N)c4)C3)n2)cc(OC)c1OC (centres unmarked) [GSK1379751]	3%	0%	22%	0%	49%	24%	0%	64%	0%	0%	0%	0%	0%	0%	0%	0%	0%	0%	10%	0%
C[C@@H](Oc1cc(-n2cnc3ccc(-c4ccncc4)cc32)sc1C(N)=O)c1ccccc1Cl [GSK483724]	51%	0%	5%	0%	73%	0%	25%	80%	19%	0%	0%	7%	12%	0%	39%	0%	0%	0%	17%	11%
CCCC(=O)Nc1n[nH]c2ncccc12 [SB-601436]	0%	0%	0%	4%	16%	0%	10%	3%	0%	0%	4%	0%	8%	0%	0%	2%	3%	0%	0%	0%
C[C@@H]1CNc2c(sc3ccc4nc(-c5ccc(O)cc5)ccc4c23)C(=O)N1	85%	2%	0%	0%	0%	0%	24%	30%	78%	9%	5%	6%	0%	0%	44%	86%	0%	0%	8%	5%
CS(=O)(=O)c1cccc(CNc2nc(Nc3ccc4c(c3)[C@@H]3C[C@@H]4CNC3=O)ncc2C(F)(F)F)c1	97.6%	0%	0%	0%	91.6%	0%	49%	97.3%	0%	0%	10%	9%	93.8%	0%	92.2%	51%	24%	36%	98.6%	0%
Cl.Cl.NC[C@H](CC1CCCCC1)NC(=O)c1ccc(-c2ccnc3[nH]ccc23)s1 [GSK1581428]	98.3%	0%	17%	0%	85%	12%	91.6%	54%	98.4%	63%	0%	7%	20%	95.3%	64%	87%	0%	14%	29%	0%
Cc1ccn2nc(-c3ccc(F)cc3)c(-c3ccncc3)c2c1.Cl [GW457859]	7%	52%	0%	0%	13%	68%	0%	1%	0%	0%	24%	4%	18%	0%	64%	0%	0%	0%	14%	0%
Cn1cc(-c2cccc3c(N)c(C(N)=O)nnc23)cn1	9%	11%	0%	24%	45%	11%	39%	11%	27%	8%	6%	29%	11%	0%	21%	25%	29%	12%	31%	0%
O=c1[nH]cc(-c2ccc(O)cc2)c2sc(-c3ccncc3)cc12 [GSK1033723]	8%	0%	0%	0%	21%	5%	0%	22%	0%	0%	26%	6%	26%	0%	11%	14%	0%	0%	19%	0%
COc1cccc(C2=C(Nc3cccc(Cl)c3)C(=O)NC2=O)c1 [SB-341556]	47%	9%	0%	0%	42%	0%	24%	14%	0%	94.9%	0%	8%	3%	0%	3%	21%	0%	23%	2%	0%
FC(F)(F)c1cc(Br)cc(Nc2nccc(-c3cnn4ncccc34)n2)c1 [GW810578]	47%	0%	39%	6%	9%	0%	0%	42%	12%	9%	19%	0%	21%	0%	62%	58%	0%	4%	17%	0%
Cc1cccc2c(-c3ccncc3)c(-c3ccc(F)cc3)nn12.Cl [GW461487]	17%	0%	0%	0%	0%	0%	100%	4%	0%	0%	24%	12%	25%	0%	0%	1%	0%	5%	16%	0%
O=C1NCCc2[nH]c(-c3ccncc3)cc21	87%	12%	6%	0%	0%	0%	4%	33%	–	68%	6%	23%	11%	0%	23%	96.9%	16%	41%	20%	0%
COc1cc2ncn(-c3cc(OCC4CCCCC4)c(C(N)=O)s3)c2cc1OC [GSK204559]	15%	0%	21%	0%	84%	0%	31%	4%	12%	30%	0%	7%	35%	0%	96.5%	0%	0%	0%	26%	13%
